The panel holds about 83,000 compounds, 20% with a hit somewhere; the sample as a whole holds those more often.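 Note: values are percent growth. 100 is the growth of untreated cells, values between 100 and 0 indicate rising inhibition; between -100 and 0 indicates cell death.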 Unmarked numbers belong to inactive results. Calls of active or inactive are those of the source. How the source made its calls: active means growth percent below 10; inactive means the rest.
Experiments:
Assay in all cases: NCI-60 one-dose screen, 48 h (100 = growth as untreated, 0 = no growth, -100 = all killed)
Conditions in all cases: 10 µM unless noted
[1] = test system: RPMI-8226 leukemia
[2] = test system: OVCAR-8 ovarian
[3] = test system: OVCAR-5 ovarian
[4] = test system: OVCAR-4 ovarian
[5] = test system: SK-OV-3 ovarian
[6] = test system: IGROV1 ovarian
[7] = test system: OVCAR-3 ovarian
[8] = test system: HS 578T breast
[9] = test system: NCI/ADR-RES ovarian
[10] = test system: T-47D breast

SMILES	growth [1]	growth [2]	growth [3]	growth [4]	growth [5]	growth [6]	growth [7]	growth [8]	growth [9]	growth [10]
COc1ccc(C2C(c3ccccc3)C(=O)N2c2cc(OC)c(OC)c(OC)c2)cc1I (stereo not given)	-9.86% (active)	16.7%	35.9%	39.8%	6.66% (active)	20.6%	12%	22.1%	9.97% (active)	69.7%
C=C(C)[C@@H]1CC[C@]2(C(=O)OCCOCCOCC[P+](c3ccccc3)(c3ccccc3)c3ccccc3)CC[C@]3(C)[C@H](CC[C@@H]4[C@@]5(C)CC[C@H](OC(=O)C(Cl)Cl)C(C)(C)[C@@H]5CC[C@]43C)[C@@H]12	-39.3% (active)	5.47% (active)	39.3%	-0.899% (active)	-8.97% (active)	6.43% (active)	-43.9% (active)	21.3%	50.2%	-21.2% (active)
CCCCCOC(=O)c1ccccc1O	102%	107%	105%	95.9%	92.2%	111%	102%	103%	110%	85.8%
COc1ccc2nc3c(n2c1)C(=O)C(=O)c1ccccc1-3	-0.676% (active)	9.51% (active)	-79.9% (active)	-81.3% (active)	24.8%	0.7% (active)	-22.8% (active)	-6.35% (active)	-7.37% (active)	21.4%
C=C1C(=O)O[C@H]2[C@H]1CC/C(COC(=O)CCCCCCCCC(=O)OC/C1=C/CC[C@@]3(C)O[C@H]3[C@H]3OC(=O)C(=C)[C@@H]3CC1)=C\CC[C@@]1(C)O[C@@H]21	-6.37% (active)	10.2%	28.9%	29%	86.9%	-19.2% (active)	2.11% (active)	10.3%	2.99% (active)	-27.3% (active)
Cc1nc2sc(C(=O)Nc3cccc(Cl)c3C)c(N)c2cc1C(C)O (stereo not given)	17.8%	21.9%	55.8%	54.2%	22.8%	31.6%	-5.67% (active)	31.8%	7.9% (active)	44.4%
COc1ccc(Sc2[nH]c(C(C)=O)c3ccccc23)cc1	41.4%	88%	94.1%	71.2%	19%	83.6%	68.3%	83.9%	40.8%	56.5%
CC(=O)c1cnc(-c2ccccc2)nc1CBr	37.7%	89.3%	96.3%	79.7%	105%	89.2%	30.1%	89%	92.2%	38.5%
COc1cc(-c2csc(NC(=O)Nc3ccc(Cl)cc3)n2)cc(OC)c1OC	8.27% (active)	10.4%	76.9%	9.02% (active)	53.5%	42.6%	19.4%	58.9%	7% (active)	-7.45% (active)
COc1ccc(-c2cc(-c3nnc(SCC(=O)Nc4ccc(C(C)=O)cc4)o3)c3ccccc3n2)cc1	-19.8% (active)	-21% (active)	71.4%	-49.6% (active)	17.8%	9.74% (active)	-20.6% (active)	-8.38% (active)	6.03% (active)	0.593% (active)
COc1ccc(-n2cc(COc3ccc4c5ccnc(C)c5n(CC(C)C)c4c3)nn2)cc1	27.5%	37.6%	91.3%	65.9%	56.7%	79%	66.2%	49.7%	53.9%	39.2%
C=C(C)[C@@H]1CC[C@]2(C(=O)NCCCO)CC[C@]3(C)[C@H](CC[C@@H]4[C@@]5(C)CCCNC(C)(C)[C@@H]5CC[C@]43C)[C@@H]12	29%	87.4%	88%	69.3%	85.5%	75.9%	79.2%	61.9%	82.7%	43.8%
CC(C)Cc1cc(CNC(=O)C2[C@H]3CN(C(=O)c4ccccc4)C[C@@H]23)nn1-c1ccccc1 (stereo not given in full)	84.7%	77.9%	97.9%	104%	76.8%	107%	100%	97.9%	93.8%	74.2%

Reference: PubChem BioAssay (NCI)
